We go through two sequences from paper PMC7862700, “An all-to-all approach to the identification of sequence-specific readers for epigenetic DNA modifications on cytosine”.

Holding throughout (experiment): DAPPL (digital affinity profiling via proximity ligation, sequencing); 10 mM Tris-HCl pH 7.5, 50 mM NaCl, 1 mM DTT, 4% glycerol, room temperature, 30 min; GST-TFs on glutathione beads, 16-mer random dsDNA library, 0.1% formaldehyde crosslink after washing; high values mean tight binding
Common to all, as to details: protein: recombinant; tags: N-terminal GST; dsDNA, one strand shown

Assay [1] deals with T1, ELK1 (Homo sapiens, UniProt P19419 1-428).
T1 sequence: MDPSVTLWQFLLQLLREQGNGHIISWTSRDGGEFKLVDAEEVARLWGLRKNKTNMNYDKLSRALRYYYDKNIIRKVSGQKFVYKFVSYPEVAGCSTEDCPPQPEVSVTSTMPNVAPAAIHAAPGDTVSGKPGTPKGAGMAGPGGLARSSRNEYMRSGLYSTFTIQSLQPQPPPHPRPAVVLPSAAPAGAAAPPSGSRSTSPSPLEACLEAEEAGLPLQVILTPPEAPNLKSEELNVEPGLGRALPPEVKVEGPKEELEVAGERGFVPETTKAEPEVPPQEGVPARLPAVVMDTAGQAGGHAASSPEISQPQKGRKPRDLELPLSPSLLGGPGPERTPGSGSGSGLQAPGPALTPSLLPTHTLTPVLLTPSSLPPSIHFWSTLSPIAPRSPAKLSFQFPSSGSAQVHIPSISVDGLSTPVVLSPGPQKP
In short, it runs like this: (§1)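 Binding signal is defined as a hexamer's read frequency for one factor over its frequency for the tag-only sample. To obtain reads, GST-fused human transcription factors were expressed in yeast, captured on glutathione beads, barcoded with DNA and pooled with that sample. Pools met 200 nmole of a 16-mer random double-stranded DNA library in Tris/NaCl/DTT/glycerol buffer for 30 min at room temperature before washing, 0.1% formaldehyde crosslinking, proximity ligation (BsaI/T4 ligase, 1 h, 37 °C), PCR and Illumina NextSeq500 sequencing.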

Assay [2] concerns the target T2, GABPA (Homo sapiens, UniProt Q06546 1-454).
T2 sequence: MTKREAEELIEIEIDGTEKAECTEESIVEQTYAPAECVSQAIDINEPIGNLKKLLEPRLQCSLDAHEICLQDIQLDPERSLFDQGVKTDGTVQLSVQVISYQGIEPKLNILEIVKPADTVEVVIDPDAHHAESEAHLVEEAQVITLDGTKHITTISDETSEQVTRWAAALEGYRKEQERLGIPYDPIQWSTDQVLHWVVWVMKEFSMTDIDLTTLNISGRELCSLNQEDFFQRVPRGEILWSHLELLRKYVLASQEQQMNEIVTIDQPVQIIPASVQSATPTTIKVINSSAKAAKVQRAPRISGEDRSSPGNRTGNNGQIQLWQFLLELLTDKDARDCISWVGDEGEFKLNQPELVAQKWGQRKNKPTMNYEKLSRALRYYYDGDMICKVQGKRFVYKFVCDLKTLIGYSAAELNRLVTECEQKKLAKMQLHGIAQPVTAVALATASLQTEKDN
In short, it runs like this: as §1

The target in assay [3] is ELF1 (Homo sapiens, UniProt P32519 1-619). An outline of the steps: as §1
Chain of ELF1 (P32519 whole entry): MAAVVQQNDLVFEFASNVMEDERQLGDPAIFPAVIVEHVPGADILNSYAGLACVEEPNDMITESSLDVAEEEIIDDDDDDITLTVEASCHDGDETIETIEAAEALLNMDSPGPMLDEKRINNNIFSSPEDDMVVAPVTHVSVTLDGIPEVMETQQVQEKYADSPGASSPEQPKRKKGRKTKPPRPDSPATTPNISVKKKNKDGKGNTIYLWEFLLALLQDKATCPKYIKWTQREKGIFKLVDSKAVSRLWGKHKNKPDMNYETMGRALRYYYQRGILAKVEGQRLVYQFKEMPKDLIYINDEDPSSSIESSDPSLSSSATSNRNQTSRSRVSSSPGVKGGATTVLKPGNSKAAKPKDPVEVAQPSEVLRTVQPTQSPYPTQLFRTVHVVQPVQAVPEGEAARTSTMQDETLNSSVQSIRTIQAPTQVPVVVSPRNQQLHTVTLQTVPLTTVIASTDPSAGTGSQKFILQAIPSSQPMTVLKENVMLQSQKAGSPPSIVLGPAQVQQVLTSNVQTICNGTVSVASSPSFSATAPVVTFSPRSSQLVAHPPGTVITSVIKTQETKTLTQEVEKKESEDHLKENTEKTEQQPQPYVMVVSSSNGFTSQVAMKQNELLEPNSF
The target in assay [4] is T3, EHF (Homo sapiens, UniProt Q9NZC4 1-300).
T3 sequence: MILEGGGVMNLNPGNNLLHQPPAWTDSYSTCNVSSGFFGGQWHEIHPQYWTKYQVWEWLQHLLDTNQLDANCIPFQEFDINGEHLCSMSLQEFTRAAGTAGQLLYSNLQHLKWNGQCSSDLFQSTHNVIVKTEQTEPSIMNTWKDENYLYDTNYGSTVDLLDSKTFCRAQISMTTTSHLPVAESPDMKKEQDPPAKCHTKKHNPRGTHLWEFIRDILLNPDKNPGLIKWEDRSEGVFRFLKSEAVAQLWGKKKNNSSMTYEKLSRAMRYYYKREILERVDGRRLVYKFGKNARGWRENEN
An outline of the steps:
as §1

The target of assay [5] is T4, ELK4 (Homo sapiens, UniProt P28324-2 1-405).
T4 sequence: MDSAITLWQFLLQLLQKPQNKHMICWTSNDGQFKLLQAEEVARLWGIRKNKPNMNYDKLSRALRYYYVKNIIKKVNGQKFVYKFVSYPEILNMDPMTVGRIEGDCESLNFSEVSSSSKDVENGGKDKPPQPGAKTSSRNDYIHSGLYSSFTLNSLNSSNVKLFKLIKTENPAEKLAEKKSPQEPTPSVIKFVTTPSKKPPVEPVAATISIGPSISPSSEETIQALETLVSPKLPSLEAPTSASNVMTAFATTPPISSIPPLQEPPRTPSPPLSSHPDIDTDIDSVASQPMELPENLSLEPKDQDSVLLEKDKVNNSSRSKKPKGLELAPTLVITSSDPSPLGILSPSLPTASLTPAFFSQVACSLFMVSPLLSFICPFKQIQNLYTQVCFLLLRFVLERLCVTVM
In short, it runs like this: as §1

Assay [6] has as its target T5, ERF (Homo sapiens, UniProt P50548 1-548).
T5 sequence: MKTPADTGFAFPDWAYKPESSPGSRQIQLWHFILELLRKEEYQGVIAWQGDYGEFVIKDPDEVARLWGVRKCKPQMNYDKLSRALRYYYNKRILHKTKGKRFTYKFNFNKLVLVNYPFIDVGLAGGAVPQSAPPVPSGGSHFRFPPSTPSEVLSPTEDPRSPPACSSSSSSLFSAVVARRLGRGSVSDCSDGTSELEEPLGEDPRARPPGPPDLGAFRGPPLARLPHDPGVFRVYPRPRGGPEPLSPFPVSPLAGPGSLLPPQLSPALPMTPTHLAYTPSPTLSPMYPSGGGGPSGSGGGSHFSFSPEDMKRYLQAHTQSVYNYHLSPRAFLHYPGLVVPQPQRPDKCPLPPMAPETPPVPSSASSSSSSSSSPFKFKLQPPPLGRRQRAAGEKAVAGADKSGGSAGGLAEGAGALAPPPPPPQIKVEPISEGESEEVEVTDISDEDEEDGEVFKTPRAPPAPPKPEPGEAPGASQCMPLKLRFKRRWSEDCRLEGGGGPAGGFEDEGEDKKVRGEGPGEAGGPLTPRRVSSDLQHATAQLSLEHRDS
An outline of the steps:
as §1

Assay [7] addresses T6, ETV3L (Homo sapiens, UniProt Q6ZN32 1-361).
T6 sequence: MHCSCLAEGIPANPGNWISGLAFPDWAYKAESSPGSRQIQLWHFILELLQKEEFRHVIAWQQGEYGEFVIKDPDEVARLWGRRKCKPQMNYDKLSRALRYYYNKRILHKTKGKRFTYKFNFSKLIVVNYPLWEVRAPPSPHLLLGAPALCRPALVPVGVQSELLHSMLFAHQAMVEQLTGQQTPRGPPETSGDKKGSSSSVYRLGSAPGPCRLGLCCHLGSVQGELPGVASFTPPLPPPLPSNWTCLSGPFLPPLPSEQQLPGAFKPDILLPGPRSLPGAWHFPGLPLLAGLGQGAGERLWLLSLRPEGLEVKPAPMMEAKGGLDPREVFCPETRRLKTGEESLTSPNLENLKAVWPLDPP
An outline of the steps: as §1

Assay [8] deals with T7, ETS2 (Homo sapiens, UniProt P15036 1-469).
T7 sequence: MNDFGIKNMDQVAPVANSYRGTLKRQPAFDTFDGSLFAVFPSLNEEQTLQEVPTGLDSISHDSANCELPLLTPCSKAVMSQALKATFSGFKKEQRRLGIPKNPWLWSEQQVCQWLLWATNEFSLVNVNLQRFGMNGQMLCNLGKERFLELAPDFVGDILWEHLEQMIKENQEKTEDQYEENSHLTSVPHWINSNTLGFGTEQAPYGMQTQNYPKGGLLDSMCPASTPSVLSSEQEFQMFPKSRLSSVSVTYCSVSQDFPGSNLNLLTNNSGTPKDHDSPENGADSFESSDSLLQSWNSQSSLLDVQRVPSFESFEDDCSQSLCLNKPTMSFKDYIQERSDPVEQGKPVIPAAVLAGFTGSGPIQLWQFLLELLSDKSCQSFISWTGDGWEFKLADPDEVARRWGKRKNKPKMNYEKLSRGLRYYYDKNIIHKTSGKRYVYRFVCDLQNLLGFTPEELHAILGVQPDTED
In short, it runs like this: as §1

In assay [9] the target is T8, ERG (Homo sapiens, UniProt P11308 1-479).
T8 sequence: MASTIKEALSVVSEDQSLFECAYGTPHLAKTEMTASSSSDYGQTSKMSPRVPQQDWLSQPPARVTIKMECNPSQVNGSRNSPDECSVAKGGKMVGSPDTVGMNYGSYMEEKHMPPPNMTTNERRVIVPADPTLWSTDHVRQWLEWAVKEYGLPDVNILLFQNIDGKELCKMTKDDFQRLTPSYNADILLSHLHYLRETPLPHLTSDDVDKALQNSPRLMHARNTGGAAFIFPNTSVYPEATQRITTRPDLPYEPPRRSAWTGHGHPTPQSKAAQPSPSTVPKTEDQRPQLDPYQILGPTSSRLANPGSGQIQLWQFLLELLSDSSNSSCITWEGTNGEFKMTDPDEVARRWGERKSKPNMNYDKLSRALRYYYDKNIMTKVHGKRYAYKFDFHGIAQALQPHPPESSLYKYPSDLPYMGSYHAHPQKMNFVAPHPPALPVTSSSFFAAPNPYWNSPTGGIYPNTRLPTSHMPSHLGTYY
An outline of the steps: as §1

Assay [10] concerns the target T9, ELK3 (Homo sapiens, UniProt P41970 1-407).
T9 sequence: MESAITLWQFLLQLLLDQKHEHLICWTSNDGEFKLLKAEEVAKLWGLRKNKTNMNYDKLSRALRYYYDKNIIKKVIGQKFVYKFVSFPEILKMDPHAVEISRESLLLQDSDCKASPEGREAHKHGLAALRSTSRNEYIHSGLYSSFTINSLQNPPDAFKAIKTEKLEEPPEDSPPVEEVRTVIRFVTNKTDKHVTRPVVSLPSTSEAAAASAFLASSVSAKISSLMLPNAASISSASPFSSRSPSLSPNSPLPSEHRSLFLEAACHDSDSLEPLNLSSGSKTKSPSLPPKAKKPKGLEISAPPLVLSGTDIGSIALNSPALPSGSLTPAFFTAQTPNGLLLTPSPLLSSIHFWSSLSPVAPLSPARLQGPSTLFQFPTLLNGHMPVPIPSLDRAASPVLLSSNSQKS
An outline of the steps:
as §1

The target in assay [11] is ELF4 (Homo sapiens, UniProt Q99607 1-663). An outline of the steps: as §1
Chain of ELF4 (Q99607 whole entry): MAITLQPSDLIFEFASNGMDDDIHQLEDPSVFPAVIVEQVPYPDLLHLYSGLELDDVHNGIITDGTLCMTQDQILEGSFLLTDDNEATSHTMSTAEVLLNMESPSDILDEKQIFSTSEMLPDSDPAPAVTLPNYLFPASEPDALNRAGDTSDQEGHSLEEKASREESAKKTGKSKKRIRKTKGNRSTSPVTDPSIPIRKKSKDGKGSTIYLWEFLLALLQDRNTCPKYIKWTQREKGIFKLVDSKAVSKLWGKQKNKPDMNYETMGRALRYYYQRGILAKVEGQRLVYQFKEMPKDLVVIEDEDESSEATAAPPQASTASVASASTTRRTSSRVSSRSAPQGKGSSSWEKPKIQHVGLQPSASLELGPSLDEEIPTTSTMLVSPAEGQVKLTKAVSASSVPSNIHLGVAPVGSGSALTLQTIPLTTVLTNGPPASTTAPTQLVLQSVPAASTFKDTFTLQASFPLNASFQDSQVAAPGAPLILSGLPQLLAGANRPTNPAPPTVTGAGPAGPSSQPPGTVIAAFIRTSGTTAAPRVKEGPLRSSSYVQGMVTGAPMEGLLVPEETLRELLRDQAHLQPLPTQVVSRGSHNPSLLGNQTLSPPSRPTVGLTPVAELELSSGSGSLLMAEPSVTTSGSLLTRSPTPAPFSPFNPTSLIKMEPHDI
Assay [12] concerns the target T10, ELF3 (Homo sapiens, UniProt P78545 1-371).
T10 sequence: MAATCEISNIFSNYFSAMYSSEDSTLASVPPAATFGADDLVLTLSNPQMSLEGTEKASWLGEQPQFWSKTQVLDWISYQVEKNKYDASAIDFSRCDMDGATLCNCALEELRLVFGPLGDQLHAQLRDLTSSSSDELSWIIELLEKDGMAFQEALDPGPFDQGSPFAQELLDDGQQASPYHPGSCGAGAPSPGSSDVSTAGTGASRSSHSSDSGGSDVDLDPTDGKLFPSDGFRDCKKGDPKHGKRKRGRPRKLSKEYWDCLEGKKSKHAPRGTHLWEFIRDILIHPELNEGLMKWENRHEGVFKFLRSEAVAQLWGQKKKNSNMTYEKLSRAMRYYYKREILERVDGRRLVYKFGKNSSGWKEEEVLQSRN
An outline of the steps:
as §1

In assay [13] the target is ETV1 (Homo sapiens, UniProt P50549 1-477). An outline of the steps:
as §1

Chain of ETV1 (P50549 whole entry): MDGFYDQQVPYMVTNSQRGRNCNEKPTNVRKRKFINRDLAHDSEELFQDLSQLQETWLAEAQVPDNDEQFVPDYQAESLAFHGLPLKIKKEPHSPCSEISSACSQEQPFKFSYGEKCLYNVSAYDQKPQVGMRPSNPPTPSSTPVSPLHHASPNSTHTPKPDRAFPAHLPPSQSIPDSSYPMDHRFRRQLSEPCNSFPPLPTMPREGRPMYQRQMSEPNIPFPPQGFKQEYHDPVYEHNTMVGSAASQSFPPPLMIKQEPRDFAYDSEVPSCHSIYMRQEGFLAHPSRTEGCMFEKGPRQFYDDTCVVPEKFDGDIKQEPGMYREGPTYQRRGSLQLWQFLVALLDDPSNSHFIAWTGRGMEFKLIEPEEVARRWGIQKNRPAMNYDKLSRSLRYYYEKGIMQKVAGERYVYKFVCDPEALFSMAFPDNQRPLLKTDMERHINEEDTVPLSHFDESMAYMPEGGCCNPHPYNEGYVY

As for TCATTG, the binding signal was 1.01 fold enrichment (6-mer frequency, TF over GST control) in assay [1]; 1 fold enrichment (6-mer frequency, TF over GST control) in [2]; 1.03 fold enrichment (6-mer frequency, TF over GST control) in [3]; 1.03 fold enrichment (6-mer frequency, TF over GST control) in assay [4]; 1.07 fold enrichment (6-mer frequency, TF over GST control) in assay [5]; 1.04 fold enrichment (6-mer frequency, TF over GST control) in assay [6]. In addition, the binding signal was 1.04 fold enrichment (6-mer frequency, TF over GST control) in assay [7] and 1 fold enrichment (6-mer frequency, TF over GST control) in [8].

Consider CAATGA, for which the binding signal was 1.04 fold enrichment (6-mer frequency, TF over GST control) in assay [1]; 1.05 fold enrichment (6-mer frequency, TF over GST control) in [2]; 1.03 fold enrichment (6-mer frequency, TF over GST control) in assay [9]; 1.06 fold enrichment (6-mer frequency, TF over GST control) in assay [3]; 1.04 fold enrichment (6-mer frequency, TF over GST control) in [10]; 1.01 fold enrichment (6-mer frequency, TF over GST control) in assay [11]. Moreover, the binding signal in [5] is 1.12 fold enrichment (6-mer frequency, TF over GST control); in [12], 1.15 fold enrichment (6-mer frequency, TF over GST control); in assay [13], 1.01 fold enrichment (6-mer frequency, TF over GST control); in [6] it was 1.06 fold enrichment (6-mer frequency, TF over GST control); in [8] it was 1.03 fold enrichment (6-mer frequency, TF over GST control).
